From PubChem BioAssay AID1347075 (National Center for Advancing Translational Sciences (NCATS), 2019) come the findings set out here.

About 5,500 (1.4%) of roughly 400,000 compounds were called active. Roughly 9% stayed inconclusive and do not appear here. For the sample, actives were picked, then their nearest neighbours and some compounds at random. Values without a mark were called inactive. The call rests on the fitted dose curve; in most records, active means well fitted cell-killing curve with a large enough effect; inconclusive means small, poorly fitted or top-dose-only effect, or effect the other way; inactive means flat fitted curve, though single readings scatter.
On the % scale 0 is the no-effect control and ±100 the full control effect; potency means the concentration at half of the fitted maximal effect.

A short description of the experiment: qHTS assay for MDR1-selective chemotherapeutics: Primary screen using the parental adenocarcinoma cell KB-3-1. Further: nearly all actives have a fitted effect of over 60% in size. To be noted: KB-3-1 viability, CellTiter-Glo ATP luminescence, 72 h; series mostly up to 46.1 µM; activity change, negative = cytotoxic: at the top concentration. The gist of the method: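 KB-3-1 parental drug-naive adenocarcinoma cells in DMEM/10% FBS, incubated 72 h at 37 C with pin-transferred compounds across a concentration series. Viability by CellTiter-Glo luminescence; concentration-response curves fitted after normalization.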
Take `Cc1cc(C(=O)CSc2nc(N)cc(=O)[nH]2)c(C)n1-c1cccc(F)c1`: the Potency was 5.8 µM (active). Regarding `CCCC1=Nc2cc(C(=O)NCCN3CCCC3)ccc2Sc2ccccc21`, the “activity change, negative = cytotoxic” value was -6.09%. The same measure, in the same setting: the same measure for `Nc1nc(N)c(N=O)c(N)n1`: -6.75%. On the same count and under the same terms, the same measure for `CC(C)CC(=O)NCC(c1ccc2c(c1)OCO2)N1CCN(c2ccc(F)cc2)CC1` (stereo not drawn): -5.63%. With `CCC(C)(C)c1ccc(OCC(=O)N(C)C)c(C(C)(C)CC)c1`, the Potency is 16.4 µM (active).

Consider `COc1cc(C(=O)N(Cc2ccc(C(C)C)cc2)C2CCS(=O)(=O)C2)cc(OC)c1OC` (stereo not drawn), for which the “activity change, negative = cytotoxic” value was -5.08%. Same read-out and setting: for `COC(=O)C(C)Oc1ccc2c(-c3cccc([N+](=O)[O-])c3)cc(=O)oc2c1` (stereo not drawn) the value was -5.69%. `CC(C)C1N=C2c3ccccc3N=C(SCC(=O)c3ccc(O)c(O)c3)N2C1=O` (stereo not drawn): the Potency is 23.1 µM (active). For `CCCc1c(-c2ccccc2F)ncn1Cc1ccccc1OC`, the Potency is 20.6 µM (active). `CC(C)C(=O)Nc1cccc(NC(=O)c2ccc([N+](=O)[O-])cc2Cl)c1`: the “activity change, negative = cytotoxic” value was 1.16%.

As to `Cc1ccc(S(=O)(=O)N2CCN(C)CC2)cc1`, the “activity change, negative = cytotoxic” value is 0.612%. Consider `CC(=O)Nc1ccc(NC(=O)CSc2nnc3c4cc(Br)ccc4n(C)c3n2)cc1`, for which the “activity change, negative = cytotoxic” value was -6.4%.

As for `Cc1cccc(NC(=O)c2ccc([N+](=O)[O-])o2)c1`, the Potency was 9.2 µM (active).

As for `COc1cccc(CNC(=O)C2CCC(CNS(=O)(=O)c3cccs3)CC2)c1` (stereo not drawn), the “activity change, negative = cytotoxic” value is -2.65%. Turning to `O=S(=O)(c1ccc2c(c1)OCCO2)N1CCc2ccccc21`, the “activity change, negative = cytotoxic” value was -10.5%.

As for `COc1cc(OC)cc(C(=O)N[C@H](C(=O)OCC(=O)NC(C)c2ccccc2)C(C)C)c1` (stereo partly drawn), the “activity change, negative = cytotoxic” value was 6.04%.

Turning to `CCc1cc2c(N3CCN(c4nnc(CC)s4)CC3)ncnc2s1`, the Potency is 9.2 µM (active).

For `COC(=O)c1cc(NC(=O)CCc2c(C)nc3c4c(C)cc(C)nc4nn3c2C)cc(C(=O)OC)c1`, the “activity change, negative = cytotoxic” value was -6.9%. As for `COc1ccc(CN2CCOC2=O)cc1OC`, the “activity change, negative = cytotoxic” value was 4.09%. For `Cn1c(=O)c2c(nc(Oc3ccc(C#N)cc3)n2Cc2ccc(Cl)cc2Cl)n(C)c1=O`, the “activity change, negative = cytotoxic” value is -21.6%. The same measure, in the same setting: the same measure for `O=S1(=O)N=C(Oc2cccc(Br)c2)c2ccccc21`: 0%. Consider `Brc1nc2ncnc(NCc3ccco3)c2[nH]1`, for which the “activity change, negative = cytotoxic” value is -9.05%. With `CCn1c(=O)c2cc(C(=O)NCCc3ccc(Cl)cc3)sc2c2ccccc21`, the “activity change, negative = cytotoxic” value was 12.2%. Still for that read-out and setting: the same measure for `COc1ccc2c(c1)c(N1CCCC1=O)c(C(=O)Nc1ccccc1C(F)(F)F)n2C`: 3.33%; for `COc1ccc(NC(=O)CSc2nc3ccccc3[nH]2)cc1`: 4.45%; for `CCn1c(SCC(=O)NC2CC2)nnc1-c1ccccc1OC`: -6.53%. Consider `COc1ccc2cc(C3=CC(=O)C[C@H](c4ccc5c(c4)OCO5)C3)ccc2c1`, for which the “activity change, negative = cytotoxic” value is 3.24%. For the compound `O=C(Nc1ccccc1Cl)c1ccccc1S(=O)(=O)c1ccccc1[N+](=O)[O-]`, the “activity change, negative = cytotoxic” value was 7.37%. As to `O=C(Nc1nnc(C2CC(=O)N(c3ccc(Cl)cc3)C2)s1)c1ccco1` (stereo not drawn), the “activity change, negative = cytotoxic” value is 13.2%. Turning to `CC1CCCCC1NC(=O)COc1ccc(C#N)cc1` (stereo not drawn), the “activity change, negative = cytotoxic” value was -9.11%. Consider `CCN(CC)c1ccc(NC(=O)c2ccc(Cl)nc2)cc1`, for which the Potency is 5.17 µM (active).

With `O=C1C[C@H]2C=CCc3cccc(c32)CN1Cc1ccccc1`, the “activity change, negative = cytotoxic” value was -5.23%. The same measure, in the same setting: for `COCCNc1nc(N)c([N+](=O)[O-])c(N2CCCCCC2)n1` the value was -7.28%; for `COc1ccccc1CNC(=O)CCn1c(=O)sc2ccccc21`, 2.78%.

Take `Cc1cccc(-n2ccnc2SCC(=O)Nc2cccc3ccccc23)c1C`: the “activity change, negative = cytotoxic” value is 14.9%. For `COc1ccc(OC)c(CNC(=O)Cn2nc(C)c3c(C)n(-c4ccccc4)nc3c2=O)c1`, the “activity change, negative = cytotoxic” value is -12.2%. As for `COc1ccc(CNc2nc(NCc3ccc(OC)cc3)c3ncn(C4CCCC4)c3n2)cc1`, the Potency is 6.51 µM (active).

`COc1ccc(OC)c(-c2noc(N3CCN(c4cc(Cl)ccc4C)CC3)n2)c1`: the “activity change, negative = cytotoxic” value was 0.175%. Still for that read-out and setting: the same measure for `COc1ccccc1NC(=O)C(=O)c1cc(C)n(-c2ccccc2F)c1C`: -19.3%.

With `Cc1ccc(S(=O)(=O)C2(S(=O)(=O)c3ccc(C)cc3)CCCC2)cc1`, the Potency was 6.51 µM (active).

As to `COc1ccc(O)c(/C=N/N=C/c2cccc([N+](=O)[O-])c2)c1`, the “activity change, negative = cytotoxic” value is 4.17%. For the compound `CCOc1cc(NC(=O)CCl)c(OCC)cc1NC(C)=O`, the Potency is 18.4 µM (active). Take `CCOC(=O)c1cc(-c2sc(NC(=O)c3ccccc3)nc2C)n(Cc2ccccc2)n1`: the Potency is 23.1 µM (active). For the compound `O=C(CSc1nnc(CNC(=O)c2ccccc2)n1-c1ccc(F)cc1)Nc1ccccc1F`, the “activity change, negative = cytotoxic” value was 0.161%.

Consider `Cc1ccc(Cl)cc1NC(=O)CCS(=O)(=O)c1ccc(Br)s1`, for which the “activity change, negative = cytotoxic” value was 10.5%. For the compound `CC(=N\NC(=O)c1cc(Br)ccc1O)/C(=N/O)C(=O)Nc1ccccc1`, the “activity change, negative = cytotoxic” value is -43.4%.

In the case of `Cc1cccc(NS(=O)(=O)c2ccc(-c3cnc(C4CC4)o3)cc2)c1`, the Potency was 1.46 µM (active). In the case of `COc1ccc(NC(=O)CSc2nnc(-c3nnn(-c4ccc(F)cc4)c3C)o2)cc1`, the “activity change, negative = cytotoxic” value is 16.7%.
